Measured values from PubChem BioAssay AID2685 (National Center for Advancing Translational Sciences (NCATS), 2010).
The campaign covered roughly 320,000 compounds. About 2,100 (0.66%) were called active. Inconclusive results (about 53%) are left out. The call rests on the fitted dose curve; in most records, active means well fitted inhibition curve with a large enough effect in the signal ratio, with a control signal flat (not every such curve was filed as active); inconclusive means small, poorly fitted or top-dose-only effect, or effect the other way, or a change in a side signal; inactive means flat fitted curve, though single readings scatter; the % refers to the signal ratio. Shown is part of a subset that was picked to be rich in actives.

Assay: qHTS Assay for Lipid Storage Modulators in Drosophila S3 Cells;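 on cell number change: cells counted by Cell Tracker Red CMTPX staining in the red channel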
Conditions: BODIPY lipid droplet fluorescence, 18-24 h, cells fed with added oleic acid; cell number change: measured here: cell count max response; series mostly up to 46.1 µM
Source text: NIH Molecular Libraries Probe Production Centers Network [MLPCN] NIH Chemical Genomics Center [NCGC] MLPCN Grant: 1 R03 MH085686-01 Assay Submitter (PI): Beller, Mathias; Max-Planck-Institut fur Biophysikalische Chemie NCGC Assay Overview: Storing lipids as a reservoir for energy or the anabolism of elementary metabolites is a common feature of probably all cells and is conserved from bacteria to humans. The universal cellular lipid storage organelle is the so-called lipid storage droplet (LD). Although ubiquitous, LDs share a simple structure composed of a hydrophobic core that harbors the storage lipids, which is shielded by a droplet-specific phospholipid monolayer to which proteins are attached. The current model of LD biogenesis involves an incorporation of the lipid core into the membrane leaflets of the endoplasmic reticulum (ER) followed by a subsequent budding-like maturation of a LD, which ultimately pinches off. Once released, LD volume can increase by localized lipogenesis or fusion of existing droplet. Storage lipids are re-mobilized enzymatically by lipase activity. Lipase regulation in the adipocyte is heavily studied and involves multiple components including catecholamine signaling, the LD-associated proteins Perilipin and comparative gene identification (CGI-58) and at least two lipases named hormone sensitive lipase (HSL) and adipocyte triglyceride lipase (ATGL). LD regulation outside of the adipocyte is poorly understood and only few components are known. However, there is an urgent need to learn more about ectopic fat depots as mislocalized storage of lipids, for example in the liver or muscle, is an eminent health problem associated with insulin resistance or the metabolic syndrome. We developed a laser-scanning cytometer assay to enable 1,536-well screening and combined the results of the small molecules screen with an RNAi database based on lipid storage.
Triacsin C (Sigma-Aldrich T-4540), an inhibitor of long-chain fatty acyl CoA synthetase that blocks synthesis of triglycerides, was used as a positive control for lipid under-storage. A total of 23 nL of compound solution of different concentrations were transferred to the assay plates using a Kalypsys pin tool equipped with a 1,536-pin array containing 10-nL slotted pins (FP1S10, 0.457-mm diameter, 50.8 mm long; V&P Scientific). One microliter of oleic acid (400 uM) was added, and the plate was lidded with stainless steel rubber gasket lined lids containing pinholes. […] Fluorescence was detected by excitation of the fluorophores with a 488-nm laser on an Acumen Explorer (TTP Lab Tech). The total intensity in channel 2 (500-530 nm) reflected lipid droplet accumulation. Cells were detected using channel 3 (575-640 nm) with 5-um width and 100-um depth filters. The ratio of the number of objects in PMT channel 2 over the number of objects in PMT channel 3 was also calculated. Percent activity was computed relative to an internal control (100% inhibited lipid droplet deposition due to the presence of 20 uM Triacsin C), which was added to 32 wells/plate.
Potency means the concentration at half of the fitted maximal effect.

Structure (SMILES) | Potency | cell number change
COc1cccc(N2CCN(c3ccc4nnc(CCC(=O)Nc5cccc(C(C)=O)c5)n4n3)CC2)c1 | inactive | -9.88%
COc1ccc(NC(=O)C(=O)Nc2cccc3cccnc23)cc1OC | inactive | 32.1%
Cc1ccc(C(NC(=O)C2CCCCC2)c2c(O)ccc3ccccc23)cc1 (configuration not stated) | 13 µM (active) | -26.6%
O=C(CN1C(=O)NC2(CCCCCC2)C1=O)NCc1cccs1 | inactive | -8.23%
NS(=O)(=O)c1cc2c(cc1Cl)NC(c1ccccc1OCC(=O)O)NS2(=O)=O (configuration not stated) | inactive | -10.4%
CC1(C)Cc2c(c(=S)nc(-c3ccccc3)n2CCO)CO1 | 0.259 µM (active) | -12.1%
C=C1CCC[C@]2(C)C[C@H]3OC(=O)C(CN4CC(C)OC(C)C4)[C@H]3C[C@@H]12 (some centres not stated) | inactive | 8.39%
Cc1ccc(NS(=O)(=O)c2ccc3c(c2)oc(=O)n3C)cc1C | inactive | 5.19%
CCOC(=O)Cc1cc(=O)n2[nH]c(C)c(-c3ccc(Cl)cc3)c2n1 | inactive | -27.5%
Nn1c(SCC(=O)Nc2ccc3c(c2)OCO3)nnc1-c1cccc(Cl)c1 | inactive | 0.909%
Nc1c(C(=O)NCC2CCCO2)sc2nc3c(c(-c4ccco4)c12)CC/C3=C\c1ccco1 (configuration not stated) | 8.2 µM (active) | 3.45%
COc1ccc(Cc2nc3ccccc3[nH]c2=O)cc1 | 3.26 µM (active) | 
CCOC(=O)C1(Cc2ccccc2)CCN(Cc2cn[nH]c2-c2ccccc2)CC1 | inactive | 4.32%
CN(C)S(=O)(=O)c1ccc(C(=O)Nc2ccc(S(=O)(=O)NC3=NCCCCC3)cc2)cc1 | inactive | 
O=C(Nc1ccc(OCC(=O)N2CCOCC2)cc1)c1cncc(Br)c1 | inactive | 9.01%
O=C1c2ccccc2C(=O)N1Cc1ccccc1F | 29.1 µM (active) | 22.2%
O=C(NCc1ccccc1F)c1ccc(S(=O)(=O)N2CCCCCC2)cc1 | 18.4 µM (active) | 11.4%
Cc1ccc(C2=NNC(=O)C(P(=O)(c3ccccc3)c3ccccc3)C2)cc1 (configuration not stated) | inactive | 21.3%
CSc1ncc2c(n1)-c1cc(C)ccc1SC2 | inactive | -11.4%
Nc1ccc(C(=O)OCCCc2nc3ccccc3[nH]2)cc1 | inactive | 0.404%
COCCN(C(=O)c1ccccc1F)c1nc(-c2ccc(OC)cc2)cs1 | inactive | -17.2%
Cc1csc(NC(=O)c2cnc3ccccc3n2)n1 | 1.64 µM (active) | 
O=C(NCCO)C(=O)Nc1cc2c3c(c1)CCN3C(=O)CC2 | inactive | -29%
NC(=O)C(c1ccc(Cl)cc1)c1ncc(C(F)(F)F)cc1Cl (configuration not stated) | inactive | 6.15%

Structure (SMILES) | Potency | cell number change
CC(C)Oc1ccc(N2CC(C(=O)Nc3ccc(N4CCOCC4)cc3)CC2=O)cc1 (configuration not stated) | inactive | 15.2%
COc1ccc(CCNC(=O)C2CCC(=O)N2Cc2ccccc2Cl)cc1OC (configuration not stated) | inactive | -14.8%
COCCNS(=O)(=O)c1ccc(-c2ccc(Cl)cc2)cc1 | inactive | 8.47%
CS(=O)(=O)c1ccc(C(=O)Nc2cccc(-c3nc4ccccc4[nH]3)c2)cc1 | inactive | 3.88%
COc1ccc(CCNC(=O)CSc2ccc(-c3ccccc3)nn2)cc1 | inactive | 2.87%
Cc1nn(-c2ccccc2)c(C)c1S(=O)(=O)O | inactive | -1.62%
O=S(=O)(c1ccc(Cl)cc1)N1CCn2c1nc1ccccc12 | inactive | 
O=c1c([N+](=O)[O-])c(N2CCOCC2)c2ccccc2n1-c1ccccc1 | inactive | 8.53%
COc1ccccc1OCCNc1cc(N2CCCCC2)ccc1[N+](=O)[O-] | inactive | 20.1%
CCC(N1CCOC1=O)S(=O)(=O)c1ccc(C)cc1 (configuration not stated) | 25.9 µM (active) | -15.9%
Cc1ccc(S(=O)(=O)Nc2ccc(-n3cnnn3)cc2)cc1 | inactive | 12.5%
COC(=O)c1ccc(NC(=O)CCNS(=O)(=O)c2cccc3nonc23)cc1 | inactive | 6.69%
Cc1ccc2c(c1)COc1c3ccc(C(=O)N4CCCCC4)cc3nn1-2 | inactive | -6.37%
COc1cc(C(=O)OCC(=O)Nc2cccc(S(=O)(=O)N3CCOCC3)c2)ccc1OCC(C)C | inactive | 0.792%
C/C(=N\NC(=O)c1ccc(Cl)cc1)c1cccc(NC(=O)c2cccnc2)c1 | inactive | 13.4%
CCN(C(=O)CSc1nnc(COc2ccccc2F)n1N)C1CCS(=O)(=O)C1 (configuration not stated) | inactive | 
CSc1nnc2c(n1)[nH]c1c(C)cccc12 | inactive | -19.5%
CN(C)S(=O)(=O)N1CCN(C(=O)N2CCOCC2)CC1 | 5.8 µM (active) | -2.73%
COCC(C)n1c(C)cc(C(=O)COC(=O)CN=C2NS(=O)(=O)c3ccccc32)c1C (configuration not stated) | inactive | 10.7%
C=C1CCN(C(C(=O)OC)C(C)C)S(=O)(=O)c2ccccc21 (configuration not stated) | inactive | 0.159%
Cc1ccc(C(=O)C2=C(O)C(=O)N(Cc3cccnc3)C2c2ccc(Br)cc2)o1 (configuration not stated) | inactive | 4.99%
CCCCC1=CC2=CC(=O)C(C)(OC(=O)CC)C(=O)C2=CN1CCCCO (configuration not stated) | inactive | 9.55%
COc1ccc(OC)c(/C=C/C(=O)N2C(=O)c3cccc(N)c3C2=O)c1 | 16.4 µM (active) | 10.9%
COC(c1ccccc1)c1nnc(CCC(=O)N2CCN(C3CCCC3)CC2)o1 (configuration not stated) | inactive | 22.7%

Structure (SMILES) | Potency | cell number change
Cc1ccc(/C=N/NC(=O)c2ccco2)s1 | inactive | -9.87%
Cc1cccc([C@@H]2[C@@H]3C(=O)N(Cc4ccccc4)C(=O)[C@@H]3[C@]3(C)C(=O)N(c4ccc(Br)cc4)C(=O)N23)c1 | 2.31 µM (active) | 17.2%
Cc1cc(C)c(S(=O)(=O)N2CCN(C(=O)N3CCOCC3)CC2)c(C)c1 | 3.66 µM (active) | -4.21%
CC(NC(=O)c1ccccc1F)c1nnc(SCC(=O)N2CCN(c3ccccc3)CC2)n1C (configuration not stated) | 0.82 µM (active) | -26.5%
COc1ccc(C(=O)CSc2ccc3nnc(-c4cccnc4)n3n2)cc1 | inactive | -3.07%
Cc1ccc2[nH]c(=O)c(CN(CC3CCCO3)C(=O)c3cccs3)cc2c1 (configuration not stated) | inactive | 31.3%
C[C@@H](NC(=O)c1nc[nH]c1C(=O)N[C@@H](Cc1ccccc1)C(=O)OCc1ccccc1)c1ccccc1 | inactive | -24.1%
COc1ccccc1C1NC(=O)NC(C)=C1C(=O)OC1CCCCC1 (configuration not stated) | inactive | -18.5%
CNc1oc(-c2ccc(F)cc2)nc1S(=O)(=O)c1ccccc1 | inactive | 11.1%
CCc1nn(CCCC(=O)NCc2ccccc2C)c(=O)c2cc3occc3n12 | inactive | -19.5%
CC(C(=O)N1CCc2ccccc21)N1CCc2ccccc2C1 (configuration not stated) | inactive | -14.5%
Cc1c(C(=O)N2CCN(S(=O)(=O)c3cc(F)ccc3F)CC2)oc2ccccc12 | inactive | -12.2%
Cc1noc(C)c1S(=O)(=O)N1CCC(C(N)=O)CC1 | inactive | -15.5%
O/N=C1\CCC\C1=C/c1ccco1 | inactive | 0.139%
Cc1nc(N)nc(Nc2ccc(Cl)cc2)c1Br | inactive | 17.2%
COc1cc(C(=O)NC(c2ccccc2)c2ccccc2)cc(Cl)c1OC | inactive | 14.2%
CCCOC(=O)Cn1c(=O)c2cc3c(=O)n(CC(=O)OCCC)c(=O)c3cc2c1=O | inactive | -10.2%
C/C(CCc1ccco1)=N/NC(=O)CCC(=O)Nc1cccc(Cl)c1 | inactive | 0.649%
CSc1cccc(NC(=O)C2CCN(S(=O)(=O)c3ccc4c(c3)NC(=O)CO4)CC2)c1 | inactive | 
COc1ccc(/C=C/c2c(-c3ccc(OC)cc3)oc3cccnc23)cc1 | inactive | -16.2%
COc1cc2c(cc1OC)n(CC(=O)NC1CCCCCC1)n1c(C)cc(=O)nc21 | 8.2 µM (active) | -21.9%
CC(=O)CCC(=O)NC1CCCc2c1cnn2-c1ccc(C(C)(C)C)cc1 (configuration not stated) | 10.3 µM (active) | -14.2%
COC(=O)C1=C(NC(=O)C2CCCCC2)CCS1 | inactive | -10%
COc1ccc(NC(=O)c2cccc(N3C(=O)C4C5C=CC(C6CC56)C4C3=O)c2)cc1 (configuration not stated) | inactive | 8.84%

Structure (SMILES) | Potency | cell number change
COc1ccccc1NC(=O)CN1CCOCC1 | inactive | 25.4%
O=C(c1ccc(CS(=O)c2cccc(Cl)c2)o1)N1CCOCC1 (configuration not stated) | inactive | -42.8%
Cc1nn(-c2ccccc2)c2[nH]c(=O)c(CNCCN3CCOCC3)cc12 | 23.1 µM (active) | -6.25%
CC(C)c1nc2sc3c(=O)[nH]cnc3c2c2c1CCC2 | inactive | -2.67%
COc1cccc(C(=O)COc2cccc(NC(=O)c3ccco3)c2)c1 | inactive | 29%
CC[n+]1c(/C=C/C=C/N(C(C)=O)c2ccccc2)sc2ccccc21 | inactive | 10.1%
CCOCCn1c(N2CCCC2)nc2c1c(=O)n(C)c(=O)n2C | inactive | -1.35%
Cc1ccccc1-n1c(C)n[nH]c1=S | inactive | 1.24%
O=C(O)CNS(=O)(=O)Cc1ccccc1 | inactive | 2.83%
Cc1cc(NC(=O)c2cc([N+](=O)[O-])cc([N+](=O)[O-])c2C)no1 | inactive | 11.7%
CCc1ccc(N2C(=O)C3NN=C(C(=O)OCc4ccccc4)C3C2=O)cc1 (configuration not stated) | inactive | 22.8%
Cc1ccc(S(=O)(=O)CCC(=O)OCC(=O)N2CCc3ccccc32)cc1 | inactive | -18.3%
O=C(C1CCN(S(=O)(=O)N2CCOCC2)CC1)N1CCN(Cc2ccc3c(c2)OCO3)CC1 | inactive | -10.4%
CCCn1c(N)c(C(=O)CN(C)CC(=O)Nc2c(Cl)cccc2Cl)c(=O)[nH]c1=O | inactive | -5.76%
Cn1cccc1CC(=O)N/N=C/c1ccc(Cl)cc1 | inactive | -7.57%
COc1ccccc1NC(=O)c1sc(Cl)nc1C | inactive | 1.65%
O=C1Nc2c(c(=O)[nH]c(=O)n2-c2ccccc2F)C(C(F)(F)F)(C(F)(F)F)N1 | inactive | 12.5%
CCn1c(=NC(=O)c2ccc(S(=O)(=O)N3CCOCC3)cc2)sc2cccc(OC)c21 | 16.4 µM (active) | 4.06%
Cc1[nH]n(-c2ccccc2)c(=O)c1N=O | inactive | -9.61%
CC1(C(=O)OCc2cc(=O)n3cc(Br)ccc3n2)CC1(Cl)Cl (configuration not stated) | inactive | 20.1%
CC(=O)N1CC2(NC(=O)c3ccccc3N2)c2ccccc21 (configuration not stated) | inactive | 1.06%
CC(=O)NC1=NN(C(C)=O)C(C)(CS(=O)(=O)c2ccc(Cl)cc2)S1 (configuration not stated) | inactive | -3.99%
